Bead autofluor – compound fluorescence in toxin protease inhibitor counterscreen. compound autofluorescence counterscreen, microsphere flow cytometry; hits give high values. fluorescence intensity (no concentration beside the values). hit rate 3.1% among 360,000. AID 624483; in the data active = fluorescence intensity above about 16000; inconclusive = no clear call, values can overlap the other calls
BoNT F protease – BoNT F light chain protease inhibition | Multiplex microsphere protease cleavage assay, flow cytometry | inhibition, % at 10 µM | hit rate 0.22% among 360,000 | AID 588497; in the data active = inhibition above about 35%, passing the limit was not always enough; inconclusive = no clear call, values can overlap the other calls; note: plate controls were buffer without enzyme for full effect and enzyme alone for no effect
TcdB inh – inhibitors of Clostridioides difficile toxin B glycohydrolase; P18177; TcdB glycohydrolase enzymatic assay, plate reader; inhibition, % at 9.99 µM; hit rate 0.24% among 350,000; AID 652162; in the data active = inhibition above about 10%
Anthrax LF prot – inhibitors of Bacillus anthracis lethal factor protease. P15917. multiplex microsphere protease cleavage assay, LF. inhibition, % at 10 µM. hit rate 0.12% among 360,000; note: plate controls were buffer without enzyme for full effect and enzyme alone for no effect
BoNT A protease – blocks Botulinum neurotoxin A light chain protease; inhibition, % at 10 µM; AID 588499; multiplex microsphere protease substrate cleavage, flow cytometry; hit rate 0.17% among 360,000; note: plate controls were buffer without enzyme for full effect and enzyme alone for no effect
* = called active by the depositor. This excerpt belongs to a sample that is enriched for hits. Cut-off read from the data, not from the text of the source, unless noted: active = inhibition above about 30%; inconclusive = no clear call, values can overlap the other calls; inactive = below that.

Screening CC1=CC(C)(C)Nc2ccc(OS(=O)(=O)c3ccc(C)cc3)cc21 returned Bead autofluor 17799*, BoNT F protease 4.2, Anthrax LF prot -0.2 and BoNT A protease 5.3.
COC(=O)c1cc(NC(=O)c2ccccc2)c(=O)oc1/C=C/Nc1ccc(Oc2ccccc2)cc1 was read as Bead autofluor 97551*, BoNT F protease 54.0*, TcdB inh 2.5, Anthrax LF prot 16.6 and BoNT A protease 42.8*.
Screening C[C@@H]1CN([C@@H](C)CO)C(=O)c2cc(NS(=O)(=O)c3cccs3)ccc2O[C@@H]1CN(C)C(=O)Nc1cccc2ccccc12 returned TcdB inh -3.1.
O=C(N[C@H]1C=C[C@H](CC(=O)N2CCN(c3ccccc3)CC2)O[C@@H]1CO)c1ccncc1 was read as TcdB inh -6.7.
`CN1C(=O)c2cc(NC(=O)c3cccc(F)c3)ccc2OC[C@H]2O[C@@H](CC(=O)NCC3CCCCC3)CC[C@@H]21` gave TcdB inh 0.5.
Screening COc1ccccc1N1CCN(C(=O)C2C3C=CC4(CN(Cc5ccccc5Cl)C(=O)C24)O3)CC1 (stereo unspecified) returned Bead autofluor 20591*, BoNT F protease -0.8, Anthrax LF prot -0.2 and BoNT A protease 0.2.
For CN1CCN(C(=O)C[C@@H]2CC[C@@H]3[C@H](COC[C@H](O)CN3C(=O)c3ccc(F)cc3)O2)CC1 the results were TcdB inh 1.2.
`COc1ccc(NC(=O)CSc2nc3sc(C)c(C)c3c(=O)n2Cc2ccco2)cc1` gave Bead autofluor 21853*, BoNT F protease 6.2, TcdB inh 1.2, Anthrax LF prot 1.5 and BoNT A protease inconclusive.
`NC(=O)CSc1nnc(COc2ccccc2)n1N` gave Bead autofluor inconclusive, BoNT F protease 6.5, TcdB inh 0.4, Anthrax LF prot -4.0 and BoNT A protease 1.6.
For O=S(=O)(Nc1nccs1)c1ccc(NS(=O)(=O)c2cccs2)cc1 the results were Bead autofluor 19362*, BoNT F protease 10.5, Anthrax LF prot -15.3 and BoNT A protease 6.0.
Screening CCOC(=O)c1cc(NC(=O)N(C(C)C)C(C)C)c(C)nc1C returned Bead autofluor 16634*, BoNT F protease -5.2, Anthrax LF prot -1.8 and BoNT A protease -1.0.
`COC(=O)C1(C(=O)OC)NOC2C(=O)N(c3ccccc3)C(=O)C21` (stereo unspecified) gave Bead autofluor 22517*, BoNT F protease 0.5, Anthrax LF prot 0.9 and BoNT A protease inconclusive.
CC=Cc1ccc2n(c1=O)C[C@H]1[C@H](CO)[C@@H](C(=O)NCCC)N(Cc3ccccn3)[C@@H]21 (mixture of isomers) was read as TcdB inh 0.4.
`Cc1cc(C)c(C)c(S(=O)(=O)N2CCC(C(=O)OCC(=O)N3c4ccccc4NC(=O)C3(C)C)CC2)c1C` gave Bead autofluor 24651*, BoNT F protease -3.6, Anthrax LF prot -2.4 and BoNT A protease -1.7.
CCOc1cc(C2C(C(=O)N3CCCCC3)=C(C)NC3=C2C(=O)CCC3)cc(Br)c1O (stereo unspecified) was read as Bead autofluor 24537*, BoNT F protease -5.3, Anthrax LF prot -1.4 and BoNT A protease -2.6.
Screening Cc1ccc(S(=O)(=O)N2CCN(C(=O)C3COc4ccccc4O3)CC2)cc1C (stereo unspecified) returned Bead autofluor 19329*, BoNT F protease 4.9, Anthrax LF prot -2.6 and BoNT A protease inconclusive.
O=C(CN1C(=O)COc2ccccc21)N1CCCc2ccccc21 was read as Bead autofluor 22767*, BoNT F protease -7.2, TcdB inh 0.9, Anthrax LF prot -0.4 and BoNT A protease -7.3.
O=C(CSc1nnc(-c2ccncc2)n1CC1CCCO1)Nc1cccc(O)c1 (stereo unspecified) was read as Bead autofluor 22751*, BoNT F protease 2.6, Anthrax LF prot -3.7 and BoNT A protease 1.4.
O=C(CCC(=O)OC(C(=O)c1ccccc1)c1ccccc1)Nc1ccccc1 (stereo unspecified) was read as Bead autofluor 21923*, BoNT F protease -1.9, Anthrax LF prot -1.3 and BoNT A protease -0.1.
COc1ccccc1-c1cn(CC[C@H]2CC[C@H](NC(=O)C3CCCC3)[C@H](CO)O2)nn1 was read as TcdB inh -0.5.
`COc1ccc2c(=O)c3c(=O)n(Cc4ccco4)c(-c4ccccc4)nc3oc2c1` gave Bead autofluor 10518, BoNT F protease -0.7, Anthrax LF prot 1.9 and BoNT A protease 0.4.
For Nc1ccc(-c2nc3ccccc3[nH]2)cc1 the results were Bead autofluor 6269, BoNT F protease -13.1, TcdB inh 1.5, Anthrax LF prot -6.3 and BoNT A protease -1.5.
For O=C(NC(NC(=S)N1CCOCC1)C(Cl)(Cl)Cl)c1ccc(Cl)cc1 (stereo unspecified) the results were Bead autofluor 2318, BoNT F protease -7.6, Anthrax LF prot -2.3 and BoNT A protease -0.7.
CN(C)S(=O)(=O)c1cccc(C(=O)NC2CCCc3ccccc32)c1 (stereo unspecified) was read as Bead autofluor 4650, BoNT F protease -23.4, Anthrax LF prot 1.5 and BoNT A protease -0.6.
Cc1cccc(C)c1NC(=O)Cn1c(=O)n(CCCC(=O)NCc2ccco2)c(=O)c2sccc21 was read as Bead autofluor 22217*, BoNT F protease -7.4, Anthrax LF prot 0.0 and BoNT A protease -6.5.
For C[C@H](CO)N1C[C@H](C)[C@H](CN(C)C)Oc2cc(C#CC(C)(C)O)ccc2S1(=O)=O the results were TcdB inh -0.1.
Cc1noc(C)c1C(=O)NC1CCCc2ccccc21 (stereo unspecified) was read as Bead autofluor 21318*, BoNT F protease -4.7, TcdB inh 0.5, Anthrax LF prot -0.3 and BoNT A protease -3.6.
C[C@@H]1CCCCO[C@@H](CN(C)Cc2ccc(C(=O)O)cc2)[C@H](C)CN([C@@H](C)CO)C(=O)c2cc(NS(=O)(=O)c3ccc(F)cc3)ccc2O1 was read as TcdB inh -0.3.
Screening Cc1cc(=O)[nH]c(SCc2ccccc2)n1 returned Bead autofluor 2964, BoNT F protease -24.6, TcdB inh 2.3, Anthrax LF prot -10.7 and BoNT A protease -5.2.
For Cc1noc(C)c1S(=O)(=O)N(C)C[C@@H]1OCCCC[C@H](C)Oc2ccc(NC(=O)c3ccccc3)cc2C(=O)N([C@H](C)CO)C[C@H]1C the results were TcdB inh 0.1.
Screening CCc1ccc(NC(=O)N(CCN2CCOCC2)Cc2ccc3c(c2)CCCN3CC)cc1 returned Bead autofluor 8466, BoNT F protease -24.5, Anthrax LF prot -8.2 and BoNT A protease -0.4.
For COc1cccc(-c2nc(-c3ccc(NC(=O)Cc4ccccc4OC)cc3)no2)c1 the results were Bead autofluor 2236, BoNT F protease -3.7, Anthrax LF prot -0.4 and BoNT A protease 0.1.
Screening Cc1ccc(S(=O)(=O)c2c(N)n(NC(=O)C3CC3)c3nc4ccccc4nc23)cc1 returned Bead autofluor 16643*, BoNT F protease 0.7, Anthrax LF prot -3.5 and BoNT A protease -0.5.
`O=S1(=O)C[C@@H](O)[C@@H](Nc2ccccc2)C1` gave TcdB inh 1.8.

Compound activity: PubChem BioAssay, several laboratories
